# Source: PubChem BioAssay (National Center for Advancing Translational Sciences (NCATS))
# HPGD inh: qHTS Assay for Inhibitors of HPGD (15-Hydroxyprostaglandin Dehydrogenase); purified HPGD, NADH fluorescence kinetic, PGE2 substrate; Potency, µM, for inactives: at the top dose activity change, negative = inhibition, actives largely listed as inhibitors; 150,000 compounds, 4.3% hits; active means well fitted inhibition curve with a large enough effect, not every such curve was filed as active; inconclusive means small, poorly fitted or top-dose-only effect, or another doubt; inactive means no such curve, though single readings can be large or run the other way; further: on the % scale 0 is the no-effect control and ±100 the full control effect
# Target sequence (P15428 whole entry, looked up): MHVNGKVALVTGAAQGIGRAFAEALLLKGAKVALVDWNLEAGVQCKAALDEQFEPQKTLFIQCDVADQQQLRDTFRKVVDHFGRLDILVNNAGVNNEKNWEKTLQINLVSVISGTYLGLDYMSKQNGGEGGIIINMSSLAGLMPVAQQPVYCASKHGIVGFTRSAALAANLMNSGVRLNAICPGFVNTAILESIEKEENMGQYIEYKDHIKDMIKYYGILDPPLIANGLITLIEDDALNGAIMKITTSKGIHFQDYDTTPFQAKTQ
#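 20 nM HPGD preincubated 15 min at room temperature with compound in 50 mM Tris-HCl pH 8, 0.01% Tween 20. Started with 1 mM NAD+ and 30 uM prostaglandin E2; NADH fluorescence (360/450 nm) read 5 times over 30-s intervals, last minus first.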
# Lamin A splicing: qHTS Assay for Modulators of Lamin A Splicing | HeLa LMNA splicing GFP/RFP minigene ratio, 48 h | Potency, µM (titrated, usually from 46.1 µM), for inactives: at the top dose ratio change, negative = inhibition, actives largely listed as inhibitors | 200,000 compounds, 0.01% hits | AID 1487, 2009; active means well fitted inhibition curve with a large enough effect in the signal ratio, with a control signal flat, not every such curve was filed as active; inconclusive means small, poorly fitted or top-dose-only effect, or effect the other way, or a change in a side signal; the % refers to the signal ratio; further: on the % scale 0 is the no-effect control and ±100 the full control effect
#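 S3 HeLa cells stably expressing lamin A-EGFP splicing minigene plus DsRed2, 600 cells/well, 48 h compound exposure at 37C. Laser-scanning cytometry; analysed as GFP (500-530 nm)/RFP (575-640 nm) total intensity ratio; 0.5% DMSO vehicle.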
# HTT aggregate: qHTS Multiplex Assay to Identify Dual Action Probes in a Cell Model of Huntington: Aggregate Formation (GFP). 220,000 compounds, 1.1% hits. Potency, µM (titrated, usually from 46.1 µM), without a hit: at the highest dose activity change, negative = inhibition, usual class: inhibitors. AID 1688, 2009. PC12 HttQ103-GFP aggregates, Acumen cytometry, 40 h; further: on the % scale 0 is the no-effect control and ±100 the full control effect; nearly all actives have a fitted effect of over 60% in size
#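 Compounds (qHTS titration) were added to PC12 cells expressing an ecdysone-driven HTT exon 1 Q103–GFP fusion after induction with 100 nM tebufenozide. Aggregate formation was measured as GFP objects in cell lysates.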
# HTT ATP protect: qHTS Multiplex Assay to Identify Dual Action Probes in a Cell Model of Huntington: Cytoprotection (ATP) | AID 1471, 2008 | 230,000 compounds, 0.14% hits | Potency, µM (series often up to 56.4 µM), for the others: cytoprotection (ATP increase), actives largely listed as activators | PC12 HTT-Q103 induced, cytoprotection, ATP luminescence, 40 h; further: % of control where 0% means no effect; nearly all actives have a fitted effect of over 45% in size
#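 Quantitative HTS on tebufenozide-induced (100 nM) PC12 cells expressing HTTQ103 exon 1–GFP; compounds tested as a concentration series; survival measured via cellular ATP.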
# ALDH1A1 block: qHTS Assay for Inhibitors of Aldehyde Dehydrogenase 1 (ALDH1A1). Aldehyde dehydrogenase 1A1 (Homo sapiens), P00352. 220,000 compounds, 7.3% hits. Purified ALDH1A1, NADH fluorescence, propionaldehyde substrate. Potency, µM (doses to about 75.3 µM), inactives show at the highest dose activity, negative = inhibition, actives largely listed as inhibitors; active means well fitted inhibition curve with a large enough effect, not every such curve was filed as active; inconclusive means small, poorly fitted or top-dose-only effect, or another doubt; inactive means no such curve, though single readings can be large or run the other way;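 further: plate controls were no enzyme wells and a reference inhibitor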
# An asterisk follows results filed as active; ? = inconclusive; / = not tested or not shown; ! = repeats disagree; [ ] = remark or other dose. Only some compounds are listed: those with a hit (about 8.8% of all), similar ones and a draw of the others. Unless noted, the call rests on the fitted dose curve; in most records, active means well fitted curve in the direction sought with a large enough effect; inconclusive means small, poorly fitted or top-dose-only effect, or another doubt; inactive means no such curve, though single readings can be large; an effect the other way counts as inactive or inconclusive. Potency means the concentration at half of the fitted maximal effect.
SMILES,HPGD inh,Lamin A splicing,HTT aggregate,HTT ATP protect,ALDH1A1 block
COC(=O)c1sc2cccc(F)c2c1S(=O)(=O)NCc1ccc(Cl)cc1,/,-28%[46 µM],/,/,/
O=C(CN1C(=O)c2cccc3cccc(c23)C1=O)N1CCN(Cc2ccc3c(c2)OCO3)CC1,-23%,-22%,18µM*,20%[10 µM],?
O=C(Nc1nc2c(s1)CN(Cc1ccccc1)CC2)c1c(F)cccc1F,/,-5%[46 µM],9%,-26%,19µM*
O=c1c2ccccc2nnn1CCO,/,/,-2%[9.22 µM],12%[10 µM],5%
Cc1oc(-c2ccc3ccccc3c2)nc1CN(C)C(C)c1ccncn1 (configuration not stated),/,/,-1%[9.22 µM],-15%[10 µM],15µM*
Cc1cccc(/C=N\NC(=O)c2csnn2)c1,3.2µM*,1%[0.0737 µM],-11%,-17%,-52%
CN1C(=O)C(O)(CC(=O)c2cccnc2)c2ccccc21 (configuration not stated),3%,-5%,13%,12%[10 µM],-3%
O=C(CN1C(=O)S/C(=C\C=C\c2ccccc2)C1=O)Nc1cccc(O)c1,-23%,?,?,-17%[10 µM],32µM*
Cc1ccc(OCCNc2cc(N3CCN(CCO)CC3)ccc2[N+](=O)[O-])cc1C,35µM*,-10%,-9%,5%[10 µM],?
CC(=O)Nc1ccc(C(=O)Nc2cc(C(F)(F)F)ccc2-n2cnc3ccccc32)cc1,14µM*,?,-3%,-9%[10 µM],?
COc1ccc(C(=O)CSc2n[nH]c(-c3ccco3)n2)cc1,3.5µM*,23%,12%[9.22 µM],-7%,-6%
CCOc1ccc(C(=O)N2CCCN(C(=O)c3ccc(OCC)cc3)CC2)cc1,-9%,-8%,6%,1%[10 µM],-14%
CC1CCN(c2ncnc3c2cnn3Cc2ccc(Cl)cc2)CC1,-16%,?,?,-49%,0%
CCOc1ccccc1CNC(=O)CN1C(=O)c2cccnc2Oc2ccc(Cl)cc21,/,-13%[46 µM],/,/,/
COCc1cc(=O)[nH]c(SCCS(=O)(=O)c2ccc(C)cc2)n1,/,/,-5%[9.22 µM],4%[10 µM],0.79µM*
COc1ccc(S(=O)(=O)CCC(=O)O)cc1,0%,14%,2.2µM*,-28%,4%
CCn1c(N)c(C(=O)NCc2cccnc2)sc1=S,-6%,-1%,17%,-15%,1%
CCc1nc2ccccc2n1CC1CC1(Cl)Cl (configuration not stated),/,?,-2%,-13%,8%
O=C1/C(=C\c2ccc(-c3ccccc3Cl)o2)SC(=S)N1CC1CCCO1 (configuration not stated),-19%,-7%,20%,5%,1.4µM*
O=C(CNC(=O)c1ccc([N+](=O)[O-])cc1)c1ccccc1,-1%,5%,5%,-26%,1%
O=C(COC(=O)c1oc2ccccc2c1CSc1ccc(Cl)cc1)NC1CCCC1,-12%,-8%,-10%,-3%[10 µM],-4%
Cc1ccccc1OC(C)C(=O)NC1CCCC1 (configuration not stated),13µM*,6%,-12%,2%,-3%
CC(C)OCCCNS(=O)(=O)c1ccc2c(c1)OCCO2,-2%,3%,-9%,27%,?
COc1ccc(Nc2nc(N)nc(CSc3nccc(C)n3)n2)cc1,0%,2%,8%,1%,-6%
O=C(COC(=O)c1cccc(S(=O)(=O)NCc2ccccc2)c1)c1ccccc1,20µM*,?,7%,9%[10 µM],-11%
O=C(NCc1cccnc1)c1cccc(S(=O)(=O)N2CCCCC2)c1,-6%,?,-13%,-9%,-6%
Cc1ccc(C(=O)CSc2nnc(CNc3ccc(C)cc3C)n2Cc2ccco2)cc1,-16%,-8%,8%,-24%,22µM*
c1ccc(C2=NNC(=NCc3ccc4c(c3)OCO4)SC2)cc1,/,-5%,7%,19%[10 µM],25µM*
